Drawing on the antibiotic and cytotoxicity screens of Wong et al. (2023), this text covers cytotoxicity call for 47 compounds.

Screen size: about 39,000 compounds; about 3,300 (8.5%) were called active. Only a selection was taken, and actives are over-represented in it overall.

The test system of the assay is HepG2. Briefly: cytotoxicity call (relative viability < 0.9). The conditions noted are these: 10 µM.
Consider `CCc1cccc(NC(=O)O[C@H]2[C@H](OC(=O)Nc3ccccc3-c3ccccc3)[C@H](OC(=O)Nc3ccccc3-c3ccccc3)[C@@H](OC)O[C@@H]2CO)c1`, for which the cytotoxicity call was “inactive”.
For `CO[C@@H]1CN(C)C(=O)c2cc(NS(C)(=O)=O)ccc2OC[C@@H](C)N(C(=O)c2ccc3c(c2)OCO3)C[C@@H]1C`, the cytotoxicity call was “inactive”.
The entry for `C[C@@H]1CN([C@@H](C)CO)C(=O)c2cccc(NS(=O)(=O)c3cn(C)cn3)c2O[C@@H]1CN(C)Cc1ccncc1` is “inactive”.
Regarding `C[C@@H]1CCCCO[C@H](CN(C)Cc2ccccc2)[C@H](C)CN([C@H](C)CO)C(=O)c2cc(NC(=O)NC3CCCCC3)ccc2O1`, the cytotoxicity call is “inactive”.
The entry for `CO[C@H]1CN(C)C(=O)c2ccc(NC(=O)c3ccccc3)cc2OC[C@H](C)N(C(=O)CN(C)C)C[C@@H]1C` is “inactive”; for `C[C@@H]1CCCCO[C@@H](CN(C)CC2CCCCC2)[C@@H](C)CN([C@H](C)CO)C(=O)c2cc(NS(=O)(=O)c3ccc(F)cc3)ccc2O1` it is “active”.
Take `COc1cccc(C#Cc2cnc3c(c2)C(=O)N([C@H](C)CO)C[C@H](C)[C@@H](CN(C)C(=O)C2CCC2)O3)c1`: the cytotoxicity call was “inactive”.
With `Cc1noc(C)c1S(=O)(=O)N(C)C[C@@H]1Oc2c(NS(=O)(=O)c3cn(C)cn3)cccc2C(=O)N([C@H](C)CO)C[C@@H]1C`, the cytotoxicity call was “inactive”.
As for `C[C@H]1CN([C@@H](C)CO)C(=O)c2c(c3ccccc3n2C)-c2ccccc2CO[C@@H]1CN(C)Cc1cccc(C(=O)O)c1`, the cytotoxicity call is “inactive”.
Regarding `C[C@@H]1CN([C@@H](C)CO)C(=O)c2cccc(NC(=O)c3ccncc3)c2O[C@@H]1CN(C)S(=O)(=O)c1ccccc1`, the cytotoxicity call is “active”.
For `C[C@@H]1CCCCO[C@@H](CN(C)S(=O)(=O)c2cn(C)cn2)[C@H](C)CN([C@@H](C)CO)C(=O)c2cc(NS(=O)(=O)c3cn(C)cn3)ccc2O1`, the cytotoxicity call was “inactive”.
On to `C[C@H]1CN([C@@H](C)CO)C(=O)c2cc(NC(=O)Nc3ccc(C(F)(F)F)cc3)ccc2O[C@@H]1CN(C)Cc1ccncc1`, for which the cytotoxicity call was “active”.
For `Cc1noc(C)c1NC(=O)Nc1ccc2c(c1)C(=O)N([C@H](C)CO)C[C@H](C)[C@@H](CN(C)Cc1ccc(-c3ccccc3)cc1)O2`, the cytotoxicity call is “inactive”.
Consider `C[C@H](CO)N1C[C@H](C)[C@@H](CN(C)S(=O)(=O)c2cn(C)cn2)OCCCC[C@H](C)Oc2ccc(NS(C)(=O)=O)cc2C1=O`, for which the cytotoxicity call is “inactive”.
The value for `O=C(C[C@@H]1CC=CCC[C@H](Cc2ccc(F)cc2)C(=O)OC[C@@H](Cc2c[nH]c3ccccc23)NC1=O)N[C@@H](CO)Cc1ccccc1` was “inactive”; that for `O=C(C[C@@H]1C=C[C@@H](NC(=O)CN2CCOCC2)[C@H](CO)O1)NCCc1ccccc1` was “inactive”.
On to `NS(=O)(=O)c1ccc(NC(=O)[C@H]2CCCNC2=O)cc1`, for which the cytotoxicity call is “inactive”.
Turning to `COc1ccc(Sc2ccc(N(C(=O)c3ccccc3Cl)C(=O)c3ccccc3Cl)cc2C#N)cc1`, the cytotoxicity call is “active”.
On to `C[C@H]1COC(=O)[C@@H](Cc2ccc(F)cc2)CCC=CC[C@@H](CC(=O)N[C@H](CO)Cc2ccccc2)C(=O)N1`, for which the cytotoxicity call was “inactive”.
Regarding `C[C@@H]1CCCCO[C@@H](CN(C)Cc2ccccc2)[C@H](C)CN([C@H](C)CO)C(=O)c2cc(NC(=O)NC3CCCCC3)ccc2O1`, the cytotoxicity call was “inactive”.
`C[C@@H]1CCCCO[C@H](CN(C)Cc2ccc(C(F)(F)F)cc2)[C@H](C)CN([C@@H](C)CO)C(=O)c2cc(NS(=O)(=O)c3ccc(F)cc3)ccc2O1`: the cytotoxicity call was “inactive”.
The value for `CO[C@@H](CN(C)S(=O)(=O)c1ccc(C)cc1)[C@H](C)CN([C@H](C)CO)S(=O)(=O)c1cccc(Cl)c1` was “inactive”; that for `COc1ccc(CN(C)C[C@@H]2Oc3ccc(NS(=O)(=O)c4cn(C)cn4)cc3CC(=O)N([C@@H](C)CO)C[C@@H]2C)cc1` was “inactive”; that for `C[C@@H]1CN([C@@H](C)CO)C(=O)Cc2cc(NC(=O)Cc3cn(C)c4ccccc34)ccc2O[C@@H]1CN(C)S(C)(=O)=O` was “inactive”.
On to `C[C@H]1CCCCO[C@H](CN(C)S(=O)(=O)c2ccc(Cl)cc2)[C@@H](C)CN([C@@H](C)CO)C(=O)c2cc(NC(=O)Nc3ccc(F)cc3)ccc2O1`, for which the cytotoxicity call is “inactive”.
The value for `CC(C)NC(=O)N(C)C[C@@H]1Oc2c(NS(=O)(=O)c3ccc(F)cc3)cccc2C(=O)N([C@H](C)CO)C[C@@H]1C` was “inactive”; that for `CC(C)NC(=O)N(C)C[C@@H]1Oc2ccc(NC(=O)CCC(F)(F)F)cc2CC(=O)N([C@@H](C)CO)C[C@H]1C` was “inactive”; that for `CC(C)C(O)=C1C(=O)OC(c2ccoc2)C2(C)C(O)C(O)C34OC5(C)OC3(C12)C(O)C1(O)C(O)C2(C)CC1(O5)C4(C)C2CC(=O)O` (configuration not stated) was “inactive”.
As to `C[C@@H]1CN([C@H](C)CO)S(=O)(=O)c2ccc(/C=C/c3ccccc3)cc2O[C@@H]1CN(C)C(=O)Nc1cc(F)ccc1F`, the cytotoxicity call is “active”.
As to `C[C@@H]1CN([C@H](C)CO)C(=O)c2cccc(NS(C)(=O)=O)c2O[C@@H]1CN(C)C(=O)Nc1ccccc1`, the cytotoxicity call is “inactive”.
Regarding `C[C@@H]1CCCCO[C@@H](CN(C)S(=O)(=O)c2ccccc2)[C@H](C)CN([C@@H](C)CO)C(=O)c2cc(NC(=O)C3CCCCC3)ccc2O1`, the cytotoxicity call was “inactive”.
The entry for `C[C@H]1CCCCO[C@@H](CN(C)C(=O)Nc2ccccc2)[C@@H](C)CN([C@@H](C)CO)C(=O)c2cc(NS(=O)(=O)c3ccc(Cl)cc3)ccc2O1` is “inactive”; for `C[C@@H]1CN([C@@H](C)CO)C(=O)c2cc(NS(=O)(=O)c3cn(C)cn3)ccc2O[C@@H](C)CCCCO[C@H]1CN(C)Cc1ccc(C(F)(F)F)cc1` it is “inactive”.
`CCC[C@@H](O)C#Cc1cnc2c(c1)C(=O)N([C@H](C)CO)C[C@H](C)[C@H](CN(C)S(=O)(=O)c1ccccc1)O2`: the cytotoxicity call was “inactive”.
Take `CC1(C)SC2C(NC(=O)C(C(=O)[O-])c3ccccc3)C(=O)N2C1C(=O)[O-].[Na+].[Na+]` (configuration not stated): the cytotoxicity call is “inactive”.
As to `C[C@H]1CN([C@@H](C)CO)S(=O)(=O)c2ccc(-c3cccnc3)cc2O[C@@H]1CN(C)C(=O)NC1CCCCC1`, the cytotoxicity call was “inactive”.
For the compound `CN(C)CC(=O)N1CC(=O)N2[C@@H](CO)[C@H](c3ccc(C#Cc4cccnc4)cc3)[C@@H]2C1`, the cytotoxicity call was “inactive”.
Consider `O=C(CSc1nnc(-c2ccccc2)n1C1CCCCC1)Nc1ccc(S(=O)(=O)Nc2ccccn2)cc1`, for which the cytotoxicity call is “inactive”.
Turning to `Cc1c(CN2CCN(C(=O)[C@H](C)O)CC2)sc2c(N3CCOCC3)nc(-c3cnc(N)nc3)nc12`, the cytotoxicity call was “active”.
On to `Cn1cnc(CCNC(=O)C[C@H]2CC[C@@H]3[C@H](COC[C@H](O)CN3C(=O)Nc3ccc(Cl)cc3)O2)c1`, for which the cytotoxicity call was “active”.
`C[C@@H]1CN([C@H](C)CO)C(=O)c2cc(NC(=O)CCC(F)(F)F)ccc2O[C@@H](C)CCCCO[C@H]1CN(C)C(=O)Nc1cccc2ccccc12`: the cytotoxicity call is “active”.
`C=CCNC(=O)[C@@H]1[C@H]2C(=O)O[C@H](c3ccccc3)[C@H](c3ccccc3)N2[C@H](c2ccccc2OCCO)[C@@]12C(=O)Nc1ccc(C#Cc3ccc(OC)cc3)cc12`: the cytotoxicity call was “inactive”.
As to `C[C@@H]1CN([C@H](C)CO)S(=O)(=O)c2ccc(C#Cc3ccccc3)cc2O[C@@H]1CN(C)C(=O)CN(C)C`, the cytotoxicity call is “active”.
As to `COc1ccc(C#Cc2cccc(-c3nc(C(=O)N[C@@H]4CCN(Cc5ccccc5)C4)cc4c3[C@@H](CCO)N(S(=O)C(C)(C)C)C4)c2)cc1OC` (some centres not stated), the cytotoxicity call is “inactive”.
For the compound `C[C@@H]1CN([C@H](C)CO)C(=O)c2cc(NC(=O)CCC(F)(F)F)ccc2O[C@@H](C)CCCCO[C@H]1CN(C)S(=O)(=O)c1ccc(Cl)cc1`, the cytotoxicity call was “active”.
For `C[C@@H]1CN([C@H](C)CO)C(=O)Cc2cc(NC(=O)Nc3cccc4ccccc34)ccc2O[C@@H]1CN(C)Cc1ccc2c(c1)OCO2`, the cytotoxicity call is “active”.
Take `C[C@H]1CN([C@@H](C)CO)C(=O)Cc2cc(NS(=O)(=O)c3cccs3)ccc2O[C@H]1CN(C)S(C)(=O)=O`: the cytotoxicity call was “inactive”.
